Among all 2,000 compounds or so, about 250 (12%) were called active. Cut-off read from the data, not from the text of the source: active = hERG blockade below about -20% or above about 20%; inactive = in between. The sample as a whole holds a higher share of actives than the screen did.
The compounds below were run against Voltage-gated inwardly rectifying potassium channel KCNH2 (Homo sapiens) (UniProt Q12809) (assay: modulators of KCNH2 ion channel function, cellular (AID 376;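 note: 0% = buffer alone and 100% = reference blocker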)). Conditions: hERG-expressing cells, channel activity single-concentration screen; concentration not given here.
Sequence of Voltage-gated inwardly rectifying potassium channel KCNH2 (Homo sapiens) (Q12809 whole entry, looked up): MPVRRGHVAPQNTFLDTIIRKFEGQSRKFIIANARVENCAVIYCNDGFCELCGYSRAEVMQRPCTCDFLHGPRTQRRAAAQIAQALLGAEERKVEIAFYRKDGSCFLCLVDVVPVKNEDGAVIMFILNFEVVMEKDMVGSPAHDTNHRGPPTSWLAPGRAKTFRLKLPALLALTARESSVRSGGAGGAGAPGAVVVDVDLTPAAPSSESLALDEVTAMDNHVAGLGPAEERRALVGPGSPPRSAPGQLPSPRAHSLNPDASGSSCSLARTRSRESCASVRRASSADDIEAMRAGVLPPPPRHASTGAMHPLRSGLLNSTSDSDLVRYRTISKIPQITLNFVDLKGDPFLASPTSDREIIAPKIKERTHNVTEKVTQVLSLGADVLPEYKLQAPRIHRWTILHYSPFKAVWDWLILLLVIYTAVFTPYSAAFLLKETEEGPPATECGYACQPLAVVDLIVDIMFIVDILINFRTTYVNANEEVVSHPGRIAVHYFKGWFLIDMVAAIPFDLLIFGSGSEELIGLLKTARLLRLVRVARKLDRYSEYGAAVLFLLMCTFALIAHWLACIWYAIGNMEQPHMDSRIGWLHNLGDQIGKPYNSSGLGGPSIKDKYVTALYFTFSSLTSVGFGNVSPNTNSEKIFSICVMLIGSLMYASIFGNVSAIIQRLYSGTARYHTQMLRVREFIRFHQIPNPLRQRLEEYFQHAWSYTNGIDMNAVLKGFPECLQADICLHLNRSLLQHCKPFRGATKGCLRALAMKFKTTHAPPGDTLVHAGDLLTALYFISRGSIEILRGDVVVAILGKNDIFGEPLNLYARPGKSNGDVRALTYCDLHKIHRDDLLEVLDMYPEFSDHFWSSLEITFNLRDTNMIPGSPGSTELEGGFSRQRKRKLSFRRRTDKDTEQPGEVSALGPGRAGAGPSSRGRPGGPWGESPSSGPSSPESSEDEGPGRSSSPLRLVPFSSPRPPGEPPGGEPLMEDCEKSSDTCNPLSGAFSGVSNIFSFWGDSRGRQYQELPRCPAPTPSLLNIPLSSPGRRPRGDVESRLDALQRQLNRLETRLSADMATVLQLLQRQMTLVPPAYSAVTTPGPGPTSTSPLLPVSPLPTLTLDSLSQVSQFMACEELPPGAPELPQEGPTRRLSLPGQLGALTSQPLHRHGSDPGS

Compound | hERG blockade
Cc1cc(Cl)nc2ccc(Cc3ccc4nc(Cl)cc(C)c4c3)cc12 | -16.7% (inactive)
O=[N+]([O-])c1cccc(C=NNc2ccc3ccccc3n2)c1O | 26.8% (active)
Nc1nc2c(ncn2C2C=CC(CO)C2)c(=O)[nH]1 (stereo unspecified) | 1.77% (inactive)
c1cncc(CSc2ncnc3nc[nH]c23)c1 | -11.9% (inactive)
CN(C)c1ccc(C(=C2C=CC(=[N+](C)C)C=C2)c2c(O)c(S(=O)(=O)[O-])cc3cc(S(=O)(=O)O)ccc23)cc1 | 8.17% (inactive)
Clc1ccc2c(N3CCC(CCC4CCN(c5ncnc6cc(Cl)ccc56)CC4)CC3)ncnc2c1 | -8.41% (inactive)
NC(Cc1ccnnc1)C(=O)O (stereo unspecified) | -0.431% (inactive)
O=C(O)CC(Cc1ccc2c(c1)OCO2)C(=O)O (stereo unspecified) | 6.12% (inactive)
COc1ccc2ccccc2c1C=CC(=O)c1ccccc1 | -1.69% (inactive)
CC(=O)C1(N=Nc2ccc(S(N)(=O)=O)cc2)CCOC1=O (stereo unspecified) | -10.6% (inactive)
O=S(=O)(O)c1cc(N=Nc2cccc3ccccc23)c(O)c2ncccc12 | 10.6% (inactive)
N#CC(=NCCO)C1=C(O)c2ccccc2C1=O | -3.02% (inactive)
CN(CCc1ccccn1)c1ccc2c(c1)C(=O)c1ccccc1-2 | 75.4% (active)
Cc1ccc(S(=O)(=O)OC2CC(C(C)(C)C)CCC2c2ccccc2)cc1 (stereo unspecified) | 2.36% (inactive)
O=C(O)CCn1cnc2c(=S)nc[nH]c21 | -35.8% (active)
c1ccc(C(CCN2CC3CCC(CC3)C2)c2ccccc2)cc1 | 56.9% (active)
CN(C)CCCSc1nc2ccccc2[nH]1 | -13.7% (inactive)
Nc1ncnc2c1ncn2C1OC(CO)C(O)C1N (stereo unspecified) | 13.4% (inactive)
COC(=O)c1ccc(CCc2cc(O)ccc2O)cc1 | 11.9% (inactive)
Cc1nc(N)nc2ccccc12 | 1.82% (inactive)
CCOC(=O)c1c2c(n3ccccc13)C(=O)c1ccccc1C2=O | 8.67% (inactive)
Cc1ccc(C)c(C(=N)c2ccccc2Cc2ccccc2)c1 | -12.5% (inactive)
CN(C)S(=O)(=O)Nc1ccccn1 | 4.55% (inactive)
N=c1ncn(CC=Cc2ccccc2)c2nc[nH]c12 | 15.2% (inactive)

Compound | hERG blockade
CC1(C)SC2C(NC(=O)Cc3ccccc3)C(=O)N2C1C(=O)O (stereo unspecified) | 1.04% (inactive)
O=C(O)C1C2CCC(O2)C1C(=O)NCc1cccnc1 (stereo unspecified) | -25.3% (active)
O=C(O)C1(C(=O)O)CCN(S(=O)(=O)c2ccccc2)CC1 | -10% (inactive)
CN1CCCCC1CCN1c2ccccc2Sc2ccc(S(C)=O)cc21 (stereo unspecified) | 16.5% (inactive)
Cc1nc2sc3c(c2c(=O)[nH]1)CCCC3 | -7.98% (inactive)
COc1ccc2c(c1)[n+]([O-])c(C(C)=NNC(N)=S)c(C)[n+]2[O-] | -7.37% (inactive)
CN1CCCC1c1cccnc1.O=C(O)c1ccccc1O.O=C([OH2+])c1ccccc1O.O=C([OH2+])c1ccccc1O.O=C([OH2+])c1ccccc1O.[Mn+2] (stereo unspecified) | 15.5% (inactive)
O=C(O)c1cc(Cl)cc(Cc2cc(Cl)cc(C(=O)O)c2O)c1O | 17.1% (inactive)
CCC1CC(=O)N(SCC(N)C(=O)O)C1=O (stereo unspecified) | -6% (inactive)
CC(O)(c1ccccc1)c1nccc2ccccc12 (stereo unspecified) | 0.101% (inactive)
CN1CC(c2ccccc2)C(O)(C2(c3ccccc3)CN(C)CC(c3ccccc3)C2=O)C(c2ccccc2)C1 (stereo unspecified) | 20.8% (active)
O=C(O)c1[nH]c(=O)[nH]c(=O)c1CN1CCCCC1 | -7.69% (inactive)
Nc1ccc(N(S(=O)(=O)c2ccccc2)S(=O)(=O)c2ccccc2)c(Cl)c1 | 0.845% (inactive)
CC12CCC(O)CC1CCC1C2CCC2(C)C(c3cc(C(F)(F)F)n[nH]3)CCC12 (stereo unspecified) | 8.14% (inactive)
Cc1cn(CCC(N)C(=O)O)c(=O)[nH]c1=O (stereo unspecified) | 2.71% (inactive)
N#CNC(N)=Nc1ccc(Cl)cc1 | -2.36% (inactive)
Cc1c(Cl)cc(C(C)(C)C)c(O)c1Cc1c(C)c(Cl)cc(C(C)(C)C)c1O | 0.223% (inactive)
CC1(C)OC2COC(c3[nH]nc4c(=O)[nH]c(=O)[nH]c34)C2O1 (stereo unspecified) | 16.5% (inactive)
Cc1cc(=O)[nH]c2cc3oc4ccccc4c3cc12 | 4.54% (inactive)
CC(=NNC1=NCCN1)c1cn(C2=NCCN2)nc1C | 48.8% (active)
CCN(CC)CC[n+]1ccc2c(C)c3[nH]c4ccccc4c3c(C)c2c1 | 36.7% (active)
CCN(CC)CC[n+]1ccc2c(C)c3[nH]c4ccc(O)cc4c3c(C)c2c1 | 45.4% (active)
O=C1C=CC(=Nc2cccc3c(N=C4C=CC(=O)O4)cccc23)O1 | -12% (inactive)
COc1ccc(-c2cc(C(O)C3CCCCN3)c3ccccc3n2)cc1 (stereo unspecified) | 72.7% (active)

Compound | hERG blockade
CN(C)CCCC1c2ccccc2Oc2ccc(C(F)(F)F)cc21 (stereo unspecified) | 32.9% (active)
NC(=O)N=C(N)NC(=O)c1ccccc1 | -1.06% (inactive)
O=c1[nH]c(SCc2c(Cl)c(Cl)c(Cl)c(Cl)c2Cl)nc(=S)[nH]1 | -9.32% (inactive)
O=S(=O)(c1ccc2ccccc2c1)N1CCN(S(=O)(=O)c2ccc3ccccc3c2)CC1 | -1.84% (inactive)
C=CCSc1nc2ccccc2c(=O)n1Cc1ccco1 | 3.62% (inactive)
CC(=O)NC(Cc1ccc(O)cc1)C(=O)O (stereo unspecified) | -8.5% (inactive)
O=C(O)Cc1cc(Cl)ccc1O | -4.5% (inactive)
CN(C)CCCN1CCC2(CCC(C(C)(C)C)CC2)CC1 | 11.2% (inactive)
O=C(O)Cc1c[nH]c2ccc(F)cc12 | -3.11% (inactive)
O=S(=O)(O)CCCc1cccc2ccccc12 | -12.8% (inactive)
O=c1ccnc(SCc2ccc(Cl)cc2)[nH]1 | -3.26% (inactive)
COc1ccc2c(c1)N(CCC1CCCCN1C)c1ccccc1S2 (stereo unspecified) | 59.1% (active)
CCOC(=O)c1cnc(N(C)C)nc1SC(=N)N | 12.8% (inactive)
Nc1[nH]c(=S)[nH]c(=O)c1N=Nc1c(Br)cc(S(N)(=O)=O)cc1Br | 6.92% (inactive)
Nc1cc2c(nc3c4ccccc4c(N)cc3[n+]2-c2cccc3ccccc23)c2ccccc12 (tested in a mixture with another compound) | 51.9% (active)
c1cc(-c2sc(-c3ccncc3)c(-c3ccncc3)c2-c2ccncc2)ccn1 | 22.4% (active)
Clc1ccc(CSCCc2ccncc2)cc1Cl | 14.8% (inactive)
Nc1ccc(-c2ccc(Nc3cc(S(=O)(=O)O)c(N)c4c3C(=O)c3ccccc3C4=O)cc2)c(S(=O)(=O)O)c1 | 14.3% (inactive)
C(=NNc1nnc2c(n1)[nH]c1ccccc12)c1cccnc1 | 9.9% (inactive)
CC(C)C(=O)C(C)(C)CCc1ccccn1 | 1.93% (inactive)
NNC(=O)CCSc1ccccc1 | 3.37% (inactive)
NC(=[SH+])[N-]N=Cc1ccccn1.O=S(=O)([O-])O.[Fe] | 8.22% (inactive)
N=Nc1c(OC(=O)Nc2cccc(Cl)c2)[nH]c2ccccc12 | 1.43% (inactive)

— PubChem BioAssay AID376 (PDSP, 2006)
